Screening results from PubChem.
GLP1R inv ag – GLP-1 receptor (human) inverse agonism; 410,000 compounds, 1.6% hits; P43220; HEK293 GLP-1R CRE-luciferase, luminescence, 24 h; GLP-1R form is constitutively active; AID 624417; Potency, µM (top dose mostly 38.3 µM), for inactives: at the highest dose activity change, negative = inhibition, hits mostly inhibitors; also: % is scaled to controls: 0 for no effect and ±100 for the full control effect; nearly all actives have a fitted effect of over 55% in size
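Inverse agonists were sought by their lowering of basal cAMP reporter luciferase output in HEK293 cells stably carrying constitutively active human GLP-1R, after 24 h compound treatment.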
GLP-1R agonist – activates the human GLP-1 receptor; P43220; HEK293 GLP-1R CRE-luciferase, luminescence, 4-6 h; cells express a hypersensitive GLP-1R form; Potency, µM (titrated, usually from 45.6 µM), for inactives: at the top dose activation, most hits filed as activators; 380,000 compounds, 0.007% hits; AID 624172; also: % of control where 0% means no effect
GLP1R cytotox – cytotoxicity in counter-screen for GLP-1R inverse agonists | 410,000 compounds, 0.13% hits | HEK293 cAMP-luciferase reporter cells, luminescence, 24 h | Potency, µM (titrated, usually from 38.3 µM), for inactives: at the top dose activity change, negative = inhibition, hits mostly inhibitors;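 also: loss of luciferase light is scored as toxicity; % is scaled to controls: 0 for no effect and ±100 for the full control effect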
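Cells in DMEM/10% Nu serum/1% pen-strep, 1536-well format. Pre-incubated 12 h, dosed with 23 nL compound, incubated a further 24 h. Luciferase detection, 12 min at room temp, luminescence.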
PTHR1 agonist – agonists of human PTHR1 parathyroid hormone receptor | Q03431 | Potency, µM (top dose mostly 115 µM), without a hit: at the highest dose activation, hits mostly activators | HEK293 GP2 PTHR1 cells, GloSensor cAMP luminescence, 1 h | 410,000 compounds, 0.075% hits; also: nearly all actives have a fitted effect of over 55% in size
Target sequence (Q03431 whole entry, looked up): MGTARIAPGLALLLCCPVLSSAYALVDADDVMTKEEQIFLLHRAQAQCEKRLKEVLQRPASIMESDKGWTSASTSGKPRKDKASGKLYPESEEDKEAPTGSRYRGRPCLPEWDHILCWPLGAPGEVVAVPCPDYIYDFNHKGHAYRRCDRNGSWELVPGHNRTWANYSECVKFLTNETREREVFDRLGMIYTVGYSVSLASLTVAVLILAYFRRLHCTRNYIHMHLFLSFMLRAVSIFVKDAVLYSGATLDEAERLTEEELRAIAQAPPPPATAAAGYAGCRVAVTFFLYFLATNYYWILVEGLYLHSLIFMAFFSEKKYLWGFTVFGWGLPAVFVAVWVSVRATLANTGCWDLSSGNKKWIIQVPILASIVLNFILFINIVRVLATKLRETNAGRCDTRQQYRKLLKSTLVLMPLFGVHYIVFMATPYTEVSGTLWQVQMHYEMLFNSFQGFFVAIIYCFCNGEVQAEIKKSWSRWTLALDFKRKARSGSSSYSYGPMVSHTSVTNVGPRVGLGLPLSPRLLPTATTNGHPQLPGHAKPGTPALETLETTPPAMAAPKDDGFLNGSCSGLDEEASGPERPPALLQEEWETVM
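HEK-293-derived GP2 cells expressing PTHR1 and a GloSensor cAMP reporter, 3,000/well, plated overnight, given luciferin plus IBMX (each 0.5 mM as added) for 1 h at 37 °C, then compound for 1 h at 37 °C. Luminescence was read after 15 min at room temperature.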
RGS4 inhibitor – blocks human RGS4-accelerated GTP hydrolysis. 390,000 compounds, 0.039% hits. Potency, µM (top dose mostly 114 µM), for inactives: top-dose activity change, negative = inhibition, hits mostly inhibitors. P49798. AID 504845. Transcreener GDP fluorescence polarization, RGS4-accelerated GTP hydrolysis; also: % is scaled to controls: 0 for no effect and ±100 for the full control effect; nearly all actives have a fitted effect of over 75% in size
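MLSMR compounds (23 nl, pin-transferred) preincubated 10 min at room temperature with a 500nM (2x) first reagent, then RGS4 at 900nM (2x) plus Transcreener GDP mix added; fluorescence polarization (620/688 nm) read before and after 90 min at 30 °C.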
Numbers without * were called inactive; i = inactive; ? = inconclusive; / = no result given; [ ] = remark or other dose. An excerpt weighted towards active compounds, which were near 1.7% of everything screened. Calls follow the shape of the dose curve; as a rule, active = well fitted curve in the direction sought with a large enough effect; inconclusive = small, poorly fitted or top-dose-only effect, or another doubt; inactive = no such curve, though single readings can be large; an effect the other way counts as inactive or inconclusive. Potency is read from the fitted curve at half-maximal effect.

SMILES	GLP1R inv ag	GLP-1R agonist	GLP1R cytotox	PTHR1 agonist	RGS4 inhibitor
CCN(C(=O)c1ccc2c(c1)OCO2)C12CC3CC(CC(C3)C1)C2	11µM*	28%	1%	-16%	-9%
CCC(C)C1OC2(C=CC1C)CC1CC(C/C=C(\C)C(OC3CC(OC)C(OC4CC(OC)C(NC(C)=O)C(C)O4)C(C)O3)C(C)/C=C/C=C3\COC4C(O)C(C)=CC(C(=O)O1)C34O)O2 (stereo not given) (tested in a mixture with another compound)	/	1%	/	/	/
O=C1c2ccccc2C2(c3ccccc3)NCCCN12 (stereo not given)	19%	1%	4%	-9%	5%
CCn1c2ccccc2c2cc(NC(=O)C(C)OC(=O)c3ccc(NC(=O)CC#N)cc3)ccc21 (stereo not given)	?	-5%	-25%	-14%	-13%
CCCCC/C=C\C/C=C\C/C=C\C/C=C\CCCCCC(=O)O	/	/	/	/	460%[56.9 µM]
Cc1ccn2c(NC(C)(C)C)c(-c3cccs3)nc2c1	10µM*	3%	?	-9%	-54%
Cc1ccc(C(C)C)cc1OCC(=O)NNC(=O)Nc1ccccc1	6.3µM*	6%	-10%	-10%	9%
O=C(Nc1ccc2c(c1)OCCO2)c1c(Cl)cccc1Cl	?	7%	-15%	-4%	/
O=C(NCCCN1CCCC1)c1ccc2c(c1)N(Cc1ccccc1)CCS2	?	3%	4.5µM*	-21%	-21%
Cc1cccc(N2CCN(c3ncnc4c3nc3n4CCCCC3)CC2)c1C	12%	-1%	6%	-37%	10%
CC(=O)c1sc2c(c1OC(=O)c1ccc(Cl)cc1)c(=O)n(-c1ccccc1)c(=S)n2-c1ccccc1	-3%	0%	-18%	i	-18%
COc1cccc(/C=N/Nc2nnc(C)n2N)c1O	10µM*	2%	?	i	-15%
CC1CCCN(Cc2nc(Cc3ccccc3Cl)no2)C1 (stereo not given)	10µM*	13%	1%	-51%	12%
COc1cc(-c2nnc(CSc3nnc(Nc4ccc(C(C)C)cc4)s3)o2)cc(OC)c1OC	?	11%	11µM*	-6%	-21%
CCC1CCCCN1S(=O)(=O)c1ccc(N2CCCCS2(=O)=O)cc1 (stereo not given)	-4%	/	0%	i	21%
CCOc1ccc2oc(=O)cc(CN3CCN(c4ccc(Cl)cc4)CC3)c2c1	4%	/	-9%	-41%	-1%
COc1ccc(S(=O)(=O)NCc2ccccn2)cc1NC(=O)c1ccccc1C	-25%	4%	-9%	17%	24%
Cc1ccc(OCc2cc(C(=O)N3CCCCCCC3)no2)cc1C	?	18%	4%	-9%	0%
COc1ccc(S(=O)(=O)NCC(c2ccco2)N2CCc3ccccc32)cc1 (stereo not given)	6.3µM*	-1%	-7%	-30%	-22%
Cc1occc1C(=O)N1CCN(S(=O)(=O)c2ccccc2)CC1	-11%	-1%	-3%	-5%	-2%
CC1CCN(S(=O)(=O)c2ccc3c(c2)N(CC(=O)NC(C)c2ccccc2)C(=O)CO3)CC1 (stereo not given)	-2%	11%	3%	-1%	0%
COP(=O)(OC)C(=NNS(=O)(=O)c1ccc(C)cc1)c1ccccc1	13%	10%	2%	-6%	/
Cc1ccccc1C(=O)NC1CCN(Cc2ccccc2)CC1	2%	2%	1%	i	-12%
Cc1ccc(NC(=O)CN(C)C(=O)Cc2ccc(Cl)c(Cl)c2)cc1	7.9µM*	14%	-2%	i	-2%
O=S(=O)(NCC(c1ccco1)N1CCN(c2ccc(F)cc2)CC1)c1ccc(F)cc1 (stereo not given)	10µM*	2%	9%	i	-17%
SMILES	GLP1R inv ag	GLP-1R agonist	GLP1R cytotox	PTHR1 agonist	RGS4 inhibitor
CCCCNC(=O)C1(C)CCCCN1Cc1ccccc1-c1ccccc1 (stereo not given)	2.5µM*	-5%	-7%	-15%	/
COc1cccc(Cn2c(CNS(=O)(=O)c3ccc(F)c(Cl)c3)nc3cccnc32)c1	?	/	-5%	-67%	-40%
Cc1ccc(C(=O)NCC(c2ccco2)N2CCc3ccccc32)cc1 (stereo not given)	10µM*	-2%	8%	-7%	5%
Cc1ccc(N(CC(=O)Nc2cccc(Cl)c2)S(=O)(=O)c2cccs2)cc1	-26%	-2%	-8%	-10%	2%
O=C(Cc1cccc(NC(=O)C2CCN(C(=O)C3CCCC3)CC2)c1)Nc1cccc(C(=O)N2CCCCC2)c1	15%	5%	0%	i	42%
COc1ccc(C(=O)NCC2(c3ccccc3)CCCC2)c(OC)c1	3.2µM*	?	4%	-6%	0%
Cc1ccsc1CN(C(=O)COc1ccccc1Cl)C1CCS(=O)(=O)C1 (stereo not given)	-14%	/	-7%	i	-3%
CC(C)Oc1ccccc1C1CC(=O)Nc2cc3c(cc21)OCCO3 (stereo not given)	-13%	?	?	-37%	-14%
N#Cc1ccccc1S(=O)(=O)N1CCN(CC(=O)NCC2(N3CCOCC3)CCCCC2)CC1	3%	9%	?	i	0%
Cc1ccc(S(=O)(=O)N2CCOCC2)cc1NC(=O)COc1cccc(Oc2ccccc2)c1	10µM*	-2%	12%	i	-16%
CC1C(=O)C(C)C(c2ccc(Br)cc2)NC1c1ccc(Br)cc1 (stereo not given)	-18%	-2%	-14%	-36%	-16%
O=C(c1ccccc1)N(C(=O)c1ccccc1)N1CCCC1	10µM*	10%	-5%	-1%	6%
Cc1ccc(-c2cc(C(=O)Nc3nccs3)c3ccccc3n2)o1	10µM*	-20%	28%	-13%	-51%
C(=C\c1ccc2ccccc2n1)/c1ccccc1	10µM*	-2%	-15%	?	1%
CC1(C(=O)O)CCC2(C)CCC3(C)C(=CC(=O)[C@@H]4C5(C)CC[C@H](O[C@H]6O[C@H](C(=O)O)C(O)C(O)[C@H]6O[C@@H]6O[C@H](C(=O)O)C(O)C(O)C6O)C(C)(C)[C@@H]5CCC43C)[C@@H]2C1 (stereo not given in full)	/	2%	/	/	/
O=C(CN1CCN(c2ccccn2)CC1)Nc1cccc(Br)c1	-25%	10%	1%	i	-1%[56.9 µM]
Nc1nc(N=Nc2ccc(O)cc2)cc(=O)[nH]1	-8%	1%	10µM*	7%	/
COc1cccc(NC(=O)COC(=O)c2c3c(nc4ccccc24)CCC(C)C3)c1 (stereo not given)	5µM*	-20%	?	?	-21%
c1ccc(-n2cc(CN3CCCC(CN4CCCC4)C3)c(-c3ccc4c(c3)OCO4)n2)cc1 (stereo not given)	10µM*	16%	?	8%	8%
Cn1c2ccccc2c(=O)c2cc(C#CC3(O)CCCCC3)ccc21	1µM*	-5%	-1%	-93%	-28%
Cc1ccc(NS(=O)(=O)c2ccc(OCC(=O)Nc3cccc([N+](=O)[O-])c3)c(C)c2)cc1	10µM*	-1%	-23%	-23%	-12%
O=C(Nc1ccc(F)cc1F)Nc1csc2ccccc12	10µM*	-18%	3%	-21%	-18%
